PubChem BioAssay AID771 (SRMLSC, 2007)
“And” between values parts separate entries of the source, which are not always exact repeats. Equal entries are not always repeated. Out of some 3,300 compounds screened, about 55 (2%) were called active.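 How the source made its calls: active means growth inhibition above 90%, meaning viable cell count by imaging cut by more than 90% versus vehicle controls; inactive means growth inhibition below 90%.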 For the sample, actives were picked, then their nearest neighbours and some compounds at random. More than one record can exist for a structure, and the calls need not agree.

Experiment: HT29 colon tumor cell growth inhibition, primary screen, imaging, high content imaging, 48 h, CellTiter-Glo (AID 771);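 on condensed nuclei: condensed means Hoechst nuclear area under control median minus 1.5 SD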
Conditions: HCS imaging cell count, at 10 µM, stronger effect = higher value; for condensed nuclei: measured here: percent cells with condensed nuclei
[1] = measured here: ATP CellTiter-Glo viability inhibition

Row | Compound | growth inhibition | growth inhibition [1] | condensed nuclei
1 | CCN1CCc2c(C#N)c(N3CCOCC3)nc(NCc3ccccc3)c2C1 | 21.2% (inactive) | 14.1% | 2.32%
2 | OC(CCN1CCCCC1)(c1ccccc1)C1CCCCC1 (stereo unspecified) | 6.78% (inactive) |  | 4.4%
3 | CSc1nc2sc3c(c2c(=O)[nH]1)CCC(C)C3 (stereo unspecified) | 25.4% (inactive) | 10.4% | 2.48%
4 | OCCN1CCN(CCCN2c3ccccc3Sc3ccc(Cl)cc32)CC1 | 84.9% (inactive) |  | 46.7%
5 | OCCNc1ncnc2c1c(-c1ccccc1)c(-c1ccccc1)n2Cc1ccco1 | 37.6% (inactive) | 15.3% | 3.02%
6 | C[C@]12CC[C@@H]3c4ccc(OC(=O)c5ccccc5)cc4CC[C@H]3[C@@H]1CC[C@@H]2O | 90.5% (active) |  | 22.1%
7 | Cc1nc(=O)c(-c2ccccc2)c(C)n1-c1ccc(S(N)(=O)=O)cc1 | -25.6% (inactive) | -8.56% | 2.99%
8 | Cc1ccc(NC(=O)CSC2=C(C#N)C(c3ccco3)C3=C(CCCC3=O)N2)cc1 (stereo unspecified) | 18.9% (inactive) | -18.4% | 2.42%
9 | COc1ccc(OC)c(C(O)c2coc3ccc(O)c(CN4CCOCC4)c23)c1 (stereo unspecified) | -2.41% (inactive) | -6.82% | 4.2%
10 | CN1CCc2c(C#N)c(N3CCCCC3)nc(NCc3ccccc3)c2C1 | 94.8% (active) | 84.9% | 19.2%
11 | Oc1ccccc1-c1nc(NCCN2CCOCC2)c2ccccc2n1 | 83.2% (inactive) | 73.4% | 16.5%
12 | CCN(CC)C(=O)c1ccc(O)c(OC)c1 | -10.4% (inactive) |  | 2.13%
13 | CSc1ccc2c(c1)N(CCC1CCCCN1C)c1ccccc1S2 (stereo unspecified) | 8.58% (inactive) |  | 2.87%
14 | C=CCNc1nc(NCc2ccccc2)c(C#N)c2c1CN(C)CC2 | 95.6% (active) | 82.7% | 12.5%
15 | CCn1cc(C(=O)NCCc2ccccc2)c(=O)c2cc(F)c(N3CCN(C)CC3)cc21 | 97% (active) | 89.7% | 14.8%
16 | CNCCCC12CCC(c3ccccc31)c1ccccc12 | 95% (active) |  | 18.3%
17 | COC(=O)c1cccc(Nc2cc(C)nc(-c3ccccc3O)n2)c1 | 91.6% (active) | 77.4% | 8.33%
18 | C[C@]12CC[C@@H]3c4ccc(O)cc4CC[C@H]3[C@@H]1CC[C@@H]2OC(=O)CCC(=O)O | -33.9% (inactive) |  | 0.84%
19 | CNCCC=C1c2ccccc2CCc2ccccc21 | 97.6% (active) |  | 32.9%
20 | CCCCOc1ccc(C)cc1CN(CCO)CCO | -4.82% (inactive) | 1.6% | 1.37%
21 | O=C(NCCN1CCCCC1)/C(=N\O)c1ccccc1 | -0.27% (inactive) | -18.5% | 1.08%

Row | Compound | growth inhibition | growth inhibition [1] | condensed nuclei
22 | CCCCOc1ccccc1C(=O)NCCCC(=O)O | 45.1% (inactive) | 27.4% | 2.4%
23 | Cn1c(=O)c2c3c(sc2n2c(SCC(=O)c4ccc(Cl)cc4)nnc12)COC(C)(C)C3 | -42.1% (inactive) | -20.9% | 0.75%
24 | CC/C(C)=C1\SC(N2CCN(C(C)=O)CC2)=NC1=O | -12% (inactive) | -28.4% | 2.39%
25 | CNC(=O)Nc1cccc(NC(=O)NC)n1 | 24.6% (inactive) | 6.59% | 0.95%
26 | COc1ccc([C@@H]2Sc3ccccc3N(CCN(C)C)C(=O)[C@@H]2OC(C)=O)cc1 | -4.52% (inactive) |  | 2.39%
27 | COC(=O)c1ccccc1OCc1cccc(C)n1 | 39.5% (inactive) | 2.81% | 0.9%
28 | Cc1cc(C)nc(NC2=NCC(=O)N2c2cccc(Cl)c2)n1 | 27.2% (inactive) | -9.73% | 3.28%
29 | CCOC(=O)CSc1nc(N(C)C)nc(N(C)C#N)n1 | 27.7% (inactive) | -19.8% | 1.4%
30 | C[C@]12CC[C@@H]3c4ccc(O[C@@H]5O[C@H](C(=O)O)[C@@H](O)[C@H](O)[C@H]5O)cc4CC[C@H]3[C@@H]1C[C@@H](O)[C@@H]2O | -7.06% (inactive) |  | 1.8%
31 | CCN(CC)C(=O)CSC1=C(C#N)C(c2ccco2)C(C(=O)OCCOC)=C(C)N1 (stereo unspecified) | 25.5% (inactive) | 20.6% | 3.61%
32 | CCC1(C)Cc2c(sc3c2c(=O)n(C)c2nnc(SCC(=O)c4ccc(Cl)cc4)n32)CO1 (stereo unspecified) | 0.56% (inactive) | 9.73% | 13.8%
33 | Cc1cccc(-n2ncc3c(NCCN4CCOCC4)ncnc32)c1 | 15.5% (inactive) | 9.31% | 3.92%
34 | c1ccc(-c2nc(NCC3CCCO3)c3ccccc3n2)nc1 (stereo unspecified) | 16.9% (inactive) | 30.9% | 2.06%
35 | C=C1[C@@H](C)C2[C@H](Cc3ccccc3)NC(=O)[C@]23OC(=O)CC[C@H](O)CCC[C@H](C)C/C=C/[C@H]3[C@@H]1O (stereo partly specified) | 92.4% (active) |  | 18.2%
36 | NC(Cc1ccc(Oc2ccc(O)cc2)cc1)C(=O)O (stereo unspecified) | -13.8% (inactive) |  | 5.21%
37 | C=CCNc1nc(N2CCCCC2)c(C#N)c2c1CN(Cc1ccccc1)CC2 | 71.7% (inactive) | 37% | 2.73%
38 | CCCCCCn1cc(C(=O)O)c(=O)c2ccccc21 | -27.6% (inactive) | 1.82% | 2.69%
39 | CN(C)CCCN1c2ccccc2Sc2ccccc21 | 40.7% (inactive) |  | 5.02%
40 | Clc1ccc2[nH]c3c(NCCN4CCOCC4)ncnc3c2c1 | 90.1% (active) | 74.8% | 8.91%
41 | CCCCOc1cc(C(=O)NCCN(CC)CC)c2ccccc2n1 | 2.54% (inactive) and 97.2% (active) |  | 0.87% and 22.7%
42 | CCOc1ccc(-c2nn3c(-c4ccc(OC)cc4)nnc3s2)cc1 | 10.5% (inactive) | 4.54% | 2.81%

Row | Compound | growth inhibition | growth inhibition [1] | condensed nuclei
43 | CCCOc1ccc2nc(NC(=O)OC)[nH]c2c1 | 78.7% (inactive) |  | 35.7%
44 | CCC1(C)Cc2ccccc2-c2nc(NCCO)n(-c3ccccc3)c(=O)c21 (stereo unspecified) | 60.4% (inactive) | 4.3% | 2.11%
45 | Cc1cc(=O)oc(C)c1C(=O)Nc1ccc2nsnc2c1 | 31.3% (inactive) | -17.1% | 3.08%
46 | CCOC(=O)c1[nH]c2ccc(OC)cc2c1NC(=O)CCN1CCc2ccccc2C1 | 24.3% (inactive) | 4.08% | 9.73%
47 | CCOC(=O)C1=C(C)N=C2SC(C)C(=O)N2C1c1ccc(OC(C)=O)c(OC)c1 (stereo unspecified) | 42.7% (inactive) | 12.7% | 1.51%
48 | COC(=O)Nc1nc2ccc(Sc3ccccc3)cc2[nH]1 | 90.4% (active) |  | 42%
49 | CC1=C(C(=O)Nc2ccccc2)C(c2ccncc2)C(C#N)=C(SCC(=O)NC(C)C)N1 (stereo unspecified) | 38.7% (inactive) | 0.29% | 1.77%
50 | CN(C)CC(O)COc1cccc(OCC(O)CN(C)C)c1 (stereo unspecified) | 26.5% (inactive) | -7% | 1.99%
51 | CN1CCN(CCCN2c3ccccc3Sc3ccc(Cl)cc32)CC1 | -16.4% (inactive) |  | 1.86%
52 | C=CCOC(=O)C1=C(C)NC(SCC(=O)N(CC)CC)=C(C#N)C1c1ccccc1 (stereo unspecified) | 54.1% (inactive) | 3.16% | 4.29%
53 | COc1cc(/C=C/C(=O)CC(=O)/C=C/c2ccc(O)c(OC)c2)ccc1O | 95.8% (active) |  | 35.4%
54 | O=C(O)/C=C/c1ccc(O)c(O)c1 | -1.98% (inactive) |  | 2.21%
55 | CC(CN1c2ccccc2Sc2ccccc21)N(C)C (stereo unspecified) | 65.5% (inactive) |  | 6.11%
56 | Cc1ccc2[nH]c3c(N4CCN(Cc5ccc6c(c5)OCO6)CC4)ncnc3c2c1 | 94.2% (active) | 91.8% | 25.3%
57 | CN(C)CCCN1c2ccccc2Sc2ccc(Cl)cc21 | 92.7% (active) |  | 22.1%
58 | CCn1cc(C(=O)NCc2ccccn2)c(=O)c2cc(F)c(N3CCN(C)CC3)cc21 | 15.6% (inactive) | -1.75% | 2.93%
59 | CCCCC(=O)NC(Nc1ccc(C)cn1)(C(=O)OCC)C(F)(F)F (stereo unspecified) | -56.4% (inactive) | -18.7% | 2.76%
60 | O=C(O)c1ccc(COCC(F)(F)C(F)F)o1 | -17.7% (inactive) | -10.2% | 3.29%
61 | COc1ccc(-n2ncc3c(Nc4cccc(C)c4)ncnc32)cc1 | 30.6% (inactive) | -2.53% | 3.63%
62 | CCOc1ccc(C2/C(=C(/O)c3ccc(F)cc3)C(=O)C(=O)N2CCCN(C)C)cc1 (stereo unspecified) | 28.1% (inactive) | -5.46% | 5.22%
63 | CCNC(=O)Nn1c(C)nnc1C | -8.98% (inactive) | -2.65% | 1.64%

Row | Compound | growth inhibition | growth inhibition [1] | condensed nuclei
64 | CCCCOC(=O)CSC1=C(C#N)C(c2ccc3c(c2)OCO3)CC(=O)N1 (stereo unspecified) | -15.7% (inactive) | -8.71% | 2.23%
65 | CC1(C)Cc2nc(N)c(C(=O)NCCO)cc2CO1 | -4.53% (inactive) | -20.8% | 3.27%
66 | CC(C)(C)c1ccc(C(O)CCCN2CCC(C(O)(c3ccccc3)c3ccccc3)CC2)cc1 (stereo unspecified) | 98.2% (active) |  | 36.3%
67 | OC(CCN1CCCC1)(c1ccccc1)C1CCCCC1 (stereo unspecified) | 57.7% (inactive) |  | 7.95%
68 | OCCN1CCN(CCCN2c3ccccc3Sc3ccc(C(F)(F)F)cc32)CC1 | 99.7% (active) |  | 57%
69 | CC(C)C1Cc2c(C#N)c(N)sc(=S)c2CO1 (stereo unspecified) | -17.8% (inactive) | -10.1% | 3.02%
70 | Cc1cccc(OCC(=O)N2CCC(N3CCOCC3)CC2)c1 | -31.7% (inactive) | -31.1% | 0.89%
71 | N#CC1(c2ccccc2)CCC(=NO)CC1 (stereo unspecified) | -54.8% (inactive) | -7.61% | 1.75%
72 | CCN1CCc2c(C#N)c(N3CCCCC3)nc(NCc3ccccc3)c2C1 | -17.2% (inactive) | 20.2% | 3.42%
73 | CCc1[nH]nc2c1C(c1ccc(Br)s1)C(C#N)=C(N)O2 (stereo unspecified) | 61% (inactive) | 16.8% | 4.86%
74 | CCCn1nnc(NC(=O)c2cc(Br)cc(Br)c2OC)n1 | -8.21% (inactive) | -15.1% | 7.92%
75 | COc1ccccc1Nc1ncnc2c1cnn2-c1cccc(C)c1 | 30.4% (inactive) | -0.29% | 2.98%
76 | CN(C)CCC=C1c2ccccc2CCc2ccccc21 | 28.2% (inactive) |  | 6.45%
77 | CCOC(=O)c1ccccc1OCc1cc(/C=N/n2cncn2)ccc1OC | 28.7% (inactive) | 6.4% | 3.97%
78 | CC(NCCC(c1ccccc1)c1ccccc1)c1ccccc1 (stereo unspecified) | 95.3% (active) |  | 28.3%
79 | CCCCCCCCNC(C)C(O)c1ccc(SC(C)C)cc1 (stereo unspecified) | 99.7% (active) |  | 50%
80 | O=C1CCC(=O)N1CN(Cc1ccco1)CN1C(=O)CCC1=O | -33.3% (inactive) | -19.2% | 2.24%
81 | CCN1CCc2c(C#N)c(NCc3ccccc3)nc(N(CC)CC)c2C1 | -3.81% (inactive) | -0.65% | 2.33%
82 | CCCSc1ccc2nc(NC(=O)OC)[nH]c2c1 | 90.4% (active) |  | 33.3%
83 | COC(=O)CN(c1nc(C)c(Br)c(OC)n1)S(=O)(=O)c1ccc(C)cc1 | 28.7% (inactive) | 6.19% | 1.9%
